Source: PubChem
Most compounds without a hit are left out; they make up all but 3.5% or so of the library.
TEAD-YAP inh = TEAD-YAP interaction inhibition. AID 1259422. HEK-TIYL cells, TEAD-Gal4/YAP UAS-luciferase luminescence. 640,000 tested, 1.4% active. inhibition, % at 9.12 µM; in the data active = inhibition above about 32%;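 note: 0% = median of test compound wells and 100% = reference inhibitor wells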
FBW7 activator = human FBW7 E3 ligase activation, primary screen | AlphaScreen FBW7–phospho-cyclin E peptide binding, activator screen | AID 1259310 | 650,000 tested, 0.13% active | normalized activity (activation), % at 26.1 µM | Q969H0; in the data active = normalized activity above about 1.9%;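 note: purified mutant Fbw7 with reduced substrate affinity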
Target sequence (Q969H0 whole entry, looked up): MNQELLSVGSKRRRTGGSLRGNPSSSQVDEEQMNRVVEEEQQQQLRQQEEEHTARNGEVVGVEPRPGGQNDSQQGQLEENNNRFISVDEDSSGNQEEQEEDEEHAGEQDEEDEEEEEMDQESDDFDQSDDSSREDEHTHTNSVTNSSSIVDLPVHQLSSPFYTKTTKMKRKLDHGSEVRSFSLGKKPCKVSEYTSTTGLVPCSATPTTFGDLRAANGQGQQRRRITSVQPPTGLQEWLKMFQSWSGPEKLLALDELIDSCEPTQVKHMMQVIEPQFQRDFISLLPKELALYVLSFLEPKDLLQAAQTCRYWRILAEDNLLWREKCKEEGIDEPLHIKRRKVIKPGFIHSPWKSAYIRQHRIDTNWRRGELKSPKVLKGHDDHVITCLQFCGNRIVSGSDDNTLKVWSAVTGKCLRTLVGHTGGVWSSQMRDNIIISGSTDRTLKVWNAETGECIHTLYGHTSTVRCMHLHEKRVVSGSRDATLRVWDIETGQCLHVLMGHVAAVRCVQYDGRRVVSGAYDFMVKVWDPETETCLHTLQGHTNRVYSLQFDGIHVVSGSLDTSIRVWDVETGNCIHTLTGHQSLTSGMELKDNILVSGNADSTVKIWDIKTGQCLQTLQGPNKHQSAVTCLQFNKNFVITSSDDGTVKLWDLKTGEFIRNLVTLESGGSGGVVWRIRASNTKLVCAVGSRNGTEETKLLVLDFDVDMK
GPR151 ag = activates the human receptor GPR151 | Q8TDV0 | PathHunter beta-arrestin GPR151 cells, luminescence | activation, % at 11.2 µM | 650,000 tested, 1% active; in the data active = activation above about 4.9%;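 note: 0% = median of compound wells and 100% = cells with positive control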
MITF inh = inhibitors of human MITF; AlphaScreen MITF homodimerization, bead proximity signal; inhibition, % at 2.6 µM; O75030; 650,000 tested, 0.91% active; in the data active = inhibition above about 50%;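 note: 0% = vehicle wells with protein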
GPR151 confirm = confirmation of human GPR151 activators. shares compounds with GPR151 ag. GPR151 PathHunter beta-arrestin cells, luminescence, 90 min; % of EA-reagent control over plate median. activation, % at 11.2 µM. 6,700 tested, under 10 active. AID 1508609;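 active = mean percent activation across replicates above the confirmation screen cutoff of 4.91%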
GPR119 ag = GPR119 activation, counter-screen for GPR151 activators. shares compounds with GPR151 ag. GPR119 PathHunter beta-arrestin cells, luminescence, 90 min; 0 = compound-well median, 100 = enzyme-acceptor control. 6,700 tested, 0.3% active. activation, % at 11.2 µM;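 active = mean percent activation in the counterscreen above 29.09%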;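 note: counterscreen on off-target GPR119 to flag nonselective hits from the GPR151 activator screen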
Active calls of the source: *; ! = not active in a repeat.

`O=C(CN1C(=O)CSCC1=O)Nc1ccc(Cl)cc1` gave TEAD-YAP inh 6.8, FBW7 activator 0.1, GPR151 ag 0.4 and MITF inh -4.7.
For COc1ccc(C(=O)Cn2c(N3CCOCC3)nc3c2c(=O)n(C)c(=O)n3C)cc1 the results were TEAD-YAP inh -15.6, FBW7 activator -0.2, GPR151 ag 0.6 and MITF inh -9.0.
`CCOC(=O)N1CCN(C(=S)Nc2cc(OC)ccc2OC)CC1` gave TEAD-YAP inh 6.7, FBW7 activator -0.1, GPR151 ag 5.2*, MITF inh 10.0, GPR151 confirm 0.5 and GPR119 ag 0.6.
For COc1ccccc1C(NC(=O)c1cccnc1)c1cc(Cl)c2cccnc2c1O (stereo not drawn) the results were TEAD-YAP inh 18.5, FBW7 activator -0.3, GPR151 ag 1.2 and MITF inh 4.0.
For O=C1CCCN1CCCNc1nc(-c2csc3ccccc23)nc2c1ncn2-c1ccccc1 the results were TEAD-YAP inh 10.8, FBW7 activator 0.0, GPR151 ag 5.8*, MITF inh 0.3, GPR151 confirm 0.1 and GPR119 ag -5.2.
CCOc1nc(NCCC2=CCCCC2)nc(OCC)n1 was read as TEAD-YAP inh -7.0, FBW7 activator 0.2, GPR151 ag 9.8*, MITF inh -3.3, GPR151 confirm 0.7 and GPR119 ag -8.9.
`C[C@@H]1NC(=O)[C@@H]2C[C@H](NC(=O)c3ccc(F)cc3)CN2C1=O` gave TEAD-YAP inh -21.6, FBW7 activator 0.8, GPR151 ag -0.7 and MITF inh 4.5.
`O=C(NCCN1CCOCC1)c1nn2c(c1Cl)NC(c1ccco1)CC2C(F)(F)F` (stereo not drawn) gave TEAD-YAP inh -1.2, FBW7 activator 0.0, GPR151 ag 5.7*, MITF inh 1.9, GPR151 confirm 0.5 and GPR119 ag 1.2.
Screening O=C1NC(=S)S/C1=C\c1ccc2c(c1)OCO2 returned TEAD-YAP inh -2.0, FBW7 activator 0.1, GPR151 ag -0.5 and MITF inh 10.5.
CCOC(=O)c1ccc(-n2c(C)nc(=O)c(-c3ccccc3)c2C)cc1 was read as TEAD-YAP inh -2.6, FBW7 activator -0.1, GPR151 ag 7.8*, MITF inh -2.9, GPR151 confirm -0.5 and GPR119 ag 11.6.
For CCCOc1c(Br)cc(CNCCCN2CCOCC2)cc1OCC the results were TEAD-YAP inh 8.4, FBW7 activator -0.3, GPR151 ag 2.4 and MITF inh -10.9.
For COc1cc(-c2cn[nH]c2)cc2c(=O)[nH]c(C3COc4ccc(C)cc4C3)nc12 (stereo not drawn) the results were TEAD-YAP inh 7.0, FBW7 activator 0.3, GPR151 ag 5.6*, MITF inh 9.9, GPR151 confirm -0.6 and GPR119 ag -5.7.
Screening Cc1sc2c(c1C)C(=O)NC(c1cn(Cc3ccccc3)c3ccccc13)N2 (stereo not drawn) returned TEAD-YAP inh -2.0, FBW7 activator -0.3, GPR151 ag 6.1*, MITF inh -7.7, GPR151 confirm 0.8 and GPR119 ag -1.3.
O=C(NCc1cccs1)c1cc(S(=O)(=O)N2CCCCC2)c[nH]1 was read as TEAD-YAP inh -4.0, FBW7 activator -0.1, GPR151 ag 3.1 and MITF inh -3.0.
For Cc1ccc(C)c(S(=O)(=O)NC(C)C(=O)Nc2ccc(Cl)c(Cl)c2)c1 (stereo not drawn) the results were TEAD-YAP inh 3.0, FBW7 activator 0.0, GPR151 ag 5.9*, MITF inh 1.6, GPR151 confirm 0.3 and GPR119 ag -7.3.
CCOC(=O)c1[nH]c(C)c(C(=O)Nc2ccccc2)c1C was read as TEAD-YAP inh -13.6, FBW7 activator 0.0, GPR151 ag -0.5 and MITF inh 3.4.
For CCOC(=O)c1c(NC(=O)c2cc(F)cc(F)c2)sc(C(=O)N(CC)CC)c1C the results were TEAD-YAP inh -10.6, FBW7 activator -0.2, GPR151 ag 0.7 and MITF inh -22.0.
For O=C(CCCN1C(=O)c2cccnc2C1=O)Nc1ccc(C(F)(F)F)cc1 the results were TEAD-YAP inh 10.6, FBW7 activator 0.2, GPR151 ag 9.0*, MITF inh 4.0, GPR151 confirm 1.7 and GPR119 ag 0.2.
For Cc1ccc(NC2OC(CO)C(O)C(O)C2O)cc1C (stereo not drawn) the results were TEAD-YAP inh 12.2, FBW7 activator -0.1, GPR151 ag 1.5 and MITF inh 0.5.
Screening COc1ccc(/C=C2/NC(=O)N(c3cccc(Cl)c3)C2=O)c(OC)c1 returned TEAD-YAP inh -6.2, FBW7 activator -0.1, GPR151 ag 5.7*, MITF inh 18.0, GPR151 confirm 2.4 and GPR119 ag 2.6.
`COc1cccc(NC(=S)NCc2cccnc2)c1` gave TEAD-YAP inh 7.2, FBW7 activator 0.3, GPR151 ag 6.1*!, MITF inh 15.1, GPR151 confirm -0.7 and GPR119 ag 0.3.
For COc1ccccc1NC(=O)NCc1nc(N)n(C(=O)Nc2ccccc2OC)n1 the results were TEAD-YAP inh 2.9, FBW7 activator 0.0, GPR151 ag 5.2*, MITF inh -10.0, GPR151 confirm -0.3 and GPR119 ag 4.8.
`Cn1ncc(Br)c1C(=O)NNC(=S)Nc1ccc([N+](=O)[O-])cc1` gave TEAD-YAP inh -9.3, FBW7 activator -0.1, GPR151 ag -2.8 and MITF inh -2.7.
Screening O=C(Cn1c(=O)oc2ccccc21)NCc1ccco1 returned TEAD-YAP inh 3.2, FBW7 activator 0.0, GPR151 ag 5.3*, MITF inh 17.2, GPR151 confirm -1.1 and GPR119 ag -0.4.
`CN1C(=O)CC(c2cn(Cc3ccccc3)c3ccccc23)C1=O` (stereo not drawn) gave TEAD-YAP inh -6.9, FBW7 activator -0.2, GPR151 ag 2.2 and MITF inh -1.9.
C=CCNC(=O)C1CCN(S(=O)(=O)c2ccc(Br)cc2)CC1 was read as TEAD-YAP inh 8.1, FBW7 activator 0.1, GPR151 ag 5.7*, MITF inh -3.4, GPR151 confirm 0.6 and GPR119 ag -3.9.
For CSc1ccc(CN2CCN(C(=O)c3ccccc3F)CC2)cc1 the results were TEAD-YAP inh 30.7, FBW7 activator -0.2, GPR151 ag -0.2 and MITF inh 39.8.
`Nc1c(-c2ccccc2)c(-c2ccccc2)nn1Cc1ccccc1` gave TEAD-YAP inh -3.4, FBW7 activator 0.8, GPR151 ag 6.9*, MITF inh 10.8, GPR151 confirm 0.6 and GPR119 ag 4.1.
